Molecules are shown by their SMILES.

Assay [1] relates to Tyrosine-protein kinase ABL1 (Homo sapiens), P00519 [T315I]. To be noted: at 1 µM.
Assay [2] deals with Tyrosine-protein kinase ABL1 (Homo sapiens), P00519 [Y253F]. To be noted: at 0.1 µM.
Assay [3] has the same test system. To be noted: at 1 µM.
Assay [4] concerns the target Tyrosine-protein kinase ABL1 (Homo sapiens) (UniProt P00519). To be noted: at 0.1 µM.
The target is the same in assay [5]. To be noted: at 1 µM.
In assay [6] the target is ALK tyrosine kinase receptor (Homo sapiens) (UniProt Q9UM73). To be noted: at 0.1 µM.
Sequence of ALK tyrosine kinase receptor (Homo sapiens) (Q9UM73 19-1620 limits assumed): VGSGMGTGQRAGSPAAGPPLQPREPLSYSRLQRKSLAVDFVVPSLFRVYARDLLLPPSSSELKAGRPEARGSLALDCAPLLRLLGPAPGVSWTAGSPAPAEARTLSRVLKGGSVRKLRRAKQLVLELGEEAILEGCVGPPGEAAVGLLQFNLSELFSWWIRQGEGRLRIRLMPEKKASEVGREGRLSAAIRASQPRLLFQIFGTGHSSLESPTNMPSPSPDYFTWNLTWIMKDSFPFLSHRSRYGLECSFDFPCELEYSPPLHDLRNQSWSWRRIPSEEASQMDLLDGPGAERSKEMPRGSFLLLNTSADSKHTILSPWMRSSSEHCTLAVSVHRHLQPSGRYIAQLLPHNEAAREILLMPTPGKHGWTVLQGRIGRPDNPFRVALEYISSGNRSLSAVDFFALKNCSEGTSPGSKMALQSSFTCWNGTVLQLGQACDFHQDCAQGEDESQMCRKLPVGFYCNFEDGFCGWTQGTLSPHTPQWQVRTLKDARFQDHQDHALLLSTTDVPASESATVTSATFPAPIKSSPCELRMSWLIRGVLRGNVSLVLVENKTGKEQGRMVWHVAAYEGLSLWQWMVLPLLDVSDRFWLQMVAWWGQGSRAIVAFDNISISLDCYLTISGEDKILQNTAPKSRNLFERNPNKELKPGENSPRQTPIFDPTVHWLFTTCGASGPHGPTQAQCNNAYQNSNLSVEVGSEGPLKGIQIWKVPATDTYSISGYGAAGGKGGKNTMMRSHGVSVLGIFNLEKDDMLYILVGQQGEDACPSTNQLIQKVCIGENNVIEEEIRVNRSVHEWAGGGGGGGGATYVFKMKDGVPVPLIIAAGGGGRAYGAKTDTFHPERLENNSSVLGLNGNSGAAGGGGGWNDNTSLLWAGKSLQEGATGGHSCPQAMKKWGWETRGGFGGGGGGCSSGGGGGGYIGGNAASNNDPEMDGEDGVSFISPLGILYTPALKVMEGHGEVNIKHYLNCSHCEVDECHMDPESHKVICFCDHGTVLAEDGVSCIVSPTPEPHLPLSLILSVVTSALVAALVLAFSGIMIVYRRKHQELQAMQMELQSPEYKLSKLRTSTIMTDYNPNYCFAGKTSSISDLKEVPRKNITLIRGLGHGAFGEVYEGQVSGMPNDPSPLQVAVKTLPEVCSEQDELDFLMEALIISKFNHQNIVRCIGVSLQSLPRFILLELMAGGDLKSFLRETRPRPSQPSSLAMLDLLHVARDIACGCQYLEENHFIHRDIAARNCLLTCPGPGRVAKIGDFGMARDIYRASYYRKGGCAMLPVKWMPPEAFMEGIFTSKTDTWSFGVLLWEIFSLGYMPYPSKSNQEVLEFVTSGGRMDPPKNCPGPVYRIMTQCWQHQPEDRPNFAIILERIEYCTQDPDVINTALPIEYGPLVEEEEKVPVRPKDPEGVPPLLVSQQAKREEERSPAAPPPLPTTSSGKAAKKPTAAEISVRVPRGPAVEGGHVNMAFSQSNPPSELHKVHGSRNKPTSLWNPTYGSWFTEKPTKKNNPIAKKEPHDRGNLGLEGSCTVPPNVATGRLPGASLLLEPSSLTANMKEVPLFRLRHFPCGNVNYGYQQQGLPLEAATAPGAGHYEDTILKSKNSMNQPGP
Assay [7] has the same target. To be noted: at 1 µM.
The target of assay [8] is Tyrosine-protein kinase ABL2 (Homo sapiens) (UniProt P42684). To be noted: at 0.1 µM.
Sequence of Tyrosine-protein kinase ABL2 (Homo sapiens) (P42684 whole entry): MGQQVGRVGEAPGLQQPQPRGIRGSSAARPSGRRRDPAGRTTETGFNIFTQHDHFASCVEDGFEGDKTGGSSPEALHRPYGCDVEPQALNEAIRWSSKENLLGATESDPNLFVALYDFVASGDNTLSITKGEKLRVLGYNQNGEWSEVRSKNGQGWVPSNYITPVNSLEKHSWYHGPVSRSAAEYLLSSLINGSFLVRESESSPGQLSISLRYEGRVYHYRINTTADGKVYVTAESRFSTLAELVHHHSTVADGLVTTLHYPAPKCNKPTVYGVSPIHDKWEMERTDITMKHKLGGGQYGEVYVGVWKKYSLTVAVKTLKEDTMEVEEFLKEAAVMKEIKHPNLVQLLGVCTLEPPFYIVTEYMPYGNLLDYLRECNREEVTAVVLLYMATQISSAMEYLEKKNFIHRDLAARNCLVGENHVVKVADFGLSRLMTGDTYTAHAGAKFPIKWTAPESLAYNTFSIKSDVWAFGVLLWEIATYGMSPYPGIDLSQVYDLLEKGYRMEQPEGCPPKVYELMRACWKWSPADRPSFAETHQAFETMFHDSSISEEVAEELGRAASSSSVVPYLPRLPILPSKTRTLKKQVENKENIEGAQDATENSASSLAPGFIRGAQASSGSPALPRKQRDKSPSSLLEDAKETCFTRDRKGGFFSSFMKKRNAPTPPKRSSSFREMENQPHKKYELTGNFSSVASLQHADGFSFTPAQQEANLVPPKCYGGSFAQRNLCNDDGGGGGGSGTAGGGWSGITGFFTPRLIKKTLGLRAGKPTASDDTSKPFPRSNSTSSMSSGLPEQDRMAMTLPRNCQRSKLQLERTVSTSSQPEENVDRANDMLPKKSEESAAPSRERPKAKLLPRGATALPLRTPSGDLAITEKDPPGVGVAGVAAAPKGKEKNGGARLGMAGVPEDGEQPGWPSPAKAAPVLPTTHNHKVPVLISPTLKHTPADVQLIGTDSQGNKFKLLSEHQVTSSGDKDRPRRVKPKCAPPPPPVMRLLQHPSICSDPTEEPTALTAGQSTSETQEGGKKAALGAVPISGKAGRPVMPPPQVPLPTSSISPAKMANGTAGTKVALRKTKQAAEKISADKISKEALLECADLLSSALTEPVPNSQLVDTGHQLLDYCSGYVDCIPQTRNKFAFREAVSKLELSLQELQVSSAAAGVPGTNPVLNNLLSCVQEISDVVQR
Assay [9] shares this target. To be noted: at 1 µM.
Assay [10] has as its target Tyrosine-protein kinase receptor UFO (Homo sapiens) (UniProt P30530). To be noted: at 0.1 µM.
Assay [11] has the same target. To be noted: at 1 µM.
In assay [12] the target is Tyrosine-protein kinase Blk (Homo sapiens) (UniProt P51451). To be noted: at 0.1 µM.
Sequence of Tyrosine-protein kinase Blk (Homo sapiens) (P51451 2-505 limits assumed): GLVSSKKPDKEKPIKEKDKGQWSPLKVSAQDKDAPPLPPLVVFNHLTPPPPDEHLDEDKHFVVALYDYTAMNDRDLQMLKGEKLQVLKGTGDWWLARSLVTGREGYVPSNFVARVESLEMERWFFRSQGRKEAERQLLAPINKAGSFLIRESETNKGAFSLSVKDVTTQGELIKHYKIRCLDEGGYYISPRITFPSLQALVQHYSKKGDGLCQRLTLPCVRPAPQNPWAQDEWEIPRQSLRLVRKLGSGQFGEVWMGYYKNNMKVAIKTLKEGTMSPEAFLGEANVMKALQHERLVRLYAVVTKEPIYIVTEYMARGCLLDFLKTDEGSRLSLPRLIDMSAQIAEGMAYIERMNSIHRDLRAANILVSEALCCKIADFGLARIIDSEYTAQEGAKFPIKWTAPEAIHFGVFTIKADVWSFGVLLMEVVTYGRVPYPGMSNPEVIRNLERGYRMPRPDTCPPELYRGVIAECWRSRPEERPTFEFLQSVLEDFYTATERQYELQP
Assay [13] shares this target. To be noted: at 1 µM.
The target in assay [14] is T1, Cytoplasmic tyrosine-protein kinase BMX (Homo sapiens) (UniProt P51813).
T1 sequence (whole entry): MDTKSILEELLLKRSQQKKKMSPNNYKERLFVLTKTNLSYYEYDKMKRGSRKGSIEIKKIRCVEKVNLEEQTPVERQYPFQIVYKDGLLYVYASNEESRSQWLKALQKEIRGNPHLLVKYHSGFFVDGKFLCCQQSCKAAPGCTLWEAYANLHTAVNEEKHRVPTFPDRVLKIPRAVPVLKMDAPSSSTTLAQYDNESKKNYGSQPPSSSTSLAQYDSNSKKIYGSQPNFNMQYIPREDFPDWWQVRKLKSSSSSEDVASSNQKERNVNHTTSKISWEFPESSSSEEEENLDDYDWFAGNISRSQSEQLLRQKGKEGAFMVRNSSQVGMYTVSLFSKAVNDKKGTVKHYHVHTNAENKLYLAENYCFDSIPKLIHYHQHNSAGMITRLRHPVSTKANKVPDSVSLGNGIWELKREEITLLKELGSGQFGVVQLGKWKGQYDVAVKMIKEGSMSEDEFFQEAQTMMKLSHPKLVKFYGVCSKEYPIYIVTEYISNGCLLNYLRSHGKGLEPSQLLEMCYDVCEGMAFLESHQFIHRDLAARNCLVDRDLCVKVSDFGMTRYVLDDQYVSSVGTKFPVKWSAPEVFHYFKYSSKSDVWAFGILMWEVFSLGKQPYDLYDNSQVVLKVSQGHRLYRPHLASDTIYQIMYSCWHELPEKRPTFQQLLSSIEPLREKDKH
To be noted: at 0.1 µM.

The target of assay [15] is T1, Cytoplasmic tyrosine-protein kinase BMX (Homo sapiens). To be noted: at 1 µM.
For assay [16], the target named is Protein-tyrosine kinase 6 (Homo sapiens) (UniProt Q13882). To be noted: at 0.1 µM.
Sequence of Protein-tyrosine kinase 6 (Homo sapiens) (Q13882 whole entry, looked up): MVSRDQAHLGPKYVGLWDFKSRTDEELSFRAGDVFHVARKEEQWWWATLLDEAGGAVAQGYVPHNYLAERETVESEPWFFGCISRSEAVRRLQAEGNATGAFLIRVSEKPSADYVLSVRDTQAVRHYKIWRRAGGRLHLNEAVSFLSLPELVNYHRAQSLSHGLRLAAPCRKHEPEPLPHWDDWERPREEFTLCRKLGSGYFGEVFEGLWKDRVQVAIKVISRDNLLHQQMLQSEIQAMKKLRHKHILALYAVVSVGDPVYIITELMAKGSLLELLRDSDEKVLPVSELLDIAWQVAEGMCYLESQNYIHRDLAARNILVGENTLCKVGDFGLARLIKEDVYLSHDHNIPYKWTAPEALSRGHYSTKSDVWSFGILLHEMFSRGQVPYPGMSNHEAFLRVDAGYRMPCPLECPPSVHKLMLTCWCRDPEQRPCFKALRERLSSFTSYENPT
The target is the same in assay [17]. To be noted: at 1 µM.
In assay [18] the target is Tyrosine-protein kinase BTK (Homo sapiens) (UniProt Q06187). To be noted: at 0.1 µM.
Sequence of Tyrosine-protein kinase BTK (Homo sapiens) (Q06187 whole entry): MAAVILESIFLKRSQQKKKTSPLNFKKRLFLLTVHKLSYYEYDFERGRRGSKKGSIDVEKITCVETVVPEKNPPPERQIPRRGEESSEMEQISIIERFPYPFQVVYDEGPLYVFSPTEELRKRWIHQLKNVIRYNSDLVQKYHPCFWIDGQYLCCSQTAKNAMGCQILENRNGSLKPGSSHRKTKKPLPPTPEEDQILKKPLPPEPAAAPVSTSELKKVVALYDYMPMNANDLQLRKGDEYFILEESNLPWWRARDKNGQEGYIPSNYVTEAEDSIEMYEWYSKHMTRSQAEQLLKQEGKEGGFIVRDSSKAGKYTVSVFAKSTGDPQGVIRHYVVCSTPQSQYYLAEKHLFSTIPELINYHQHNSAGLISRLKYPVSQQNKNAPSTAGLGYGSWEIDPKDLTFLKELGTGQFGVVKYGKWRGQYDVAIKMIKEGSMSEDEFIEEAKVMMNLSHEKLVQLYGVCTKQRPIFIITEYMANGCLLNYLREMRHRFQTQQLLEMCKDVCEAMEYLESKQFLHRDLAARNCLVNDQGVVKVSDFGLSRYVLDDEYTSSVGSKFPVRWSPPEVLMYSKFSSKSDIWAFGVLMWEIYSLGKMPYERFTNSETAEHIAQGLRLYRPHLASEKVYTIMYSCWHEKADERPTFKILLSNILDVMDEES
The target is the same in assay [19]. To be noted: at 1 µM.
Assay [20] deals with Tyrosine-protein kinase CSK (Homo sapiens) (UniProt P41240). To be noted: at 0.1 µM.
Sequence of Tyrosine-protein kinase CSK (Homo sapiens) (P41240 2-450 limits assumed): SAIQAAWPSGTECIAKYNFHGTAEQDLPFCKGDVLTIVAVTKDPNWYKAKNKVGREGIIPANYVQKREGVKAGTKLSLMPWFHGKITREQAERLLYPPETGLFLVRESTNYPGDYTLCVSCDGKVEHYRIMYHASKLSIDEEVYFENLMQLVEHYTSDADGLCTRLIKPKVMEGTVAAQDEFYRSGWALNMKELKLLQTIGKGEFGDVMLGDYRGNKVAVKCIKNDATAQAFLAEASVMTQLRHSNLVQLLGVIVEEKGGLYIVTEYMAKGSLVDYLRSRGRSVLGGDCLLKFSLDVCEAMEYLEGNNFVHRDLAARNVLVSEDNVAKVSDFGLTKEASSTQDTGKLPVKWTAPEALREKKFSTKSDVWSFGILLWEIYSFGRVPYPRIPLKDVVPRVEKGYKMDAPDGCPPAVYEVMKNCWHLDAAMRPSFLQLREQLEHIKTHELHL

The term inhibition denotes the drop in the measured response relative to a control, in per cent. Regarding `COc1ccc(-c2ccncc2)cc1C(N)=O`, the inhibition stood at 2.08% in [1]; 4.84% in assay [2]; 2.94% in assay [3]; 4.11% in assay [4]; 5.76% in assay [5]; 3.85% in assay [6]. In addition, the inhibition in [7] was 6.43%; in assay [8], 3.92%; in [9] it was 4.08%; in assay [10], -7.91%; in [11], -7.29%; in assay [12], 3.55%. Further, the inhibition was 3.47% in [13]; 3.29% in assay [14]; 5.58% in assay [15]; 3.09% in [16]; 3.57% in assay [17]; -1.01% in [18]. Besides, the inhibition in [19] is -0.13%; in [20], 2.75%.
On to `Fc1cccc(COc2ccc(Nc3ncnc4sc(-c5cccs5)cc34)cc2Cl)c1`, for which the inhibition in [1] is 0.93%; in assay [2], 1.7%; in assay [3], 3.31%; in assay [4], 1.23%; in assay [5], 6.44%; in assay [6], 0.25%. Besides, the inhibition in assay [7] was 0.57%; in [8], 1.27%; in [9], 5.37%; in [10], -4.04%; in [11], 1.51%; in [12], 1.15%. Also, the inhibition in assay [13] was 3.35%; in assay [14], 1.58%; in assay [15], 4.35%; in [16], -1.94%; in [17], 2.02%; in [18], -0.95%. Moreover, the figures for the inhibition in assay [19] and in assay [20] were -0.95% and 2.73%, respectively.
For the compound `CS(=O)(=O)Nc1ccc(N/C=C2\C(=O)Nc3ccccc32)cc1`, the inhibition in assay [1] is 18.3%; in assay [2], -0.43%; in [3] it was 12%; in [4], -0.3%; in assay [5], 11%; in assay [6] it was -2.22%. The inhibition in [7] came to 5.88%; in assay [8], 0.2%; in [9] it was 8.69%; in assay [10] it was 2.95%; in [11], 4.47%; in assay [12] it was 0.62%. Further, the inhibition is 18.2% in assay [13]; -1.58% in assay [14]; 0.63% in [15]; -4.62% in [16]; -2.23% in [17]; -1.06% in assay [18]. For the same compound, the inhibition in [19] was -0.9%; in assay [20], -9.22%.
Take `COC(=O)Nc1nc2cc(Oc3ccc(NC(=O)Nc4cccc(C(=O)O)c4)cc3)ccc2[nH]1`: the inhibition in assay [1] is 15.4%; in assay [2], 5.1%; in [3], 7.71%; in assay [4] it was -2.66%; in assay [5], 6.45%; in assay [6], -3.78%. The inhibition was -1.37% in assay [7]; -0.6% in assay [8]; 3.96% in [9]; -0.47% in [10]; -0.32% in [11]; -1.59% in [12]. Further, the inhibition in assay [13] was 0.01%; in assay [14], 0.22%; in assay [15], 0.47%; in [16], 0.95%; in assay [17] it was -0.37%; in [18] it was -1.95%. Further, the inhibition in assay [19] was -2.57%; in [20], 2.42%.
Take `CC(=O)Nc1cccc(C#Cc2cncnc2Nc2ccc(OCc3cccc(F)c3)c(Cl)c2)n1`: the inhibition in [1] was 2.23%; in [2], 2.32%; in assay [3], 1.84%; in assay [4], 1.24%; in assay [5] it was 4.88%; in assay [6], -2.16%. Moreover, the inhibition in assay [7] is -2.6%; in assay [8] it was 0.55%; in assay [9], 3.74%; in assay [10], 7.46%; in [11], 1.38%; in assay [12], 1.94%. Further, the inhibition in assay [13] is 1.82%; in [14] it was 1.43%; in assay [15], 0.97%; in assay [16], -2.54%; in assay [17], 1.12%; in assay [18] it was 0.29%. In addition, the values for the inhibition in assay [19] and in [20] were 0.86% and -1.09%, respectively.
Turning to `COc1cc2ncn(-c3cc(O[C@H](C)c4ccccc4Cl)c(C(N)=O)s3)c2cc1OC`, the inhibition in [1] was found to be 57.9%; in assay [2] it was 11.5%; in [3], 47.1%; in assay [4], 7.25%; in assay [5], 47.2%; in assay [6], 4.18%. For the same compound, the inhibition in assay [7] is 19%; in [8] it was 4.99%; in assay [9], 37.2%; in assay [10] it was -0.27%; in assay [11] it was 8.37%; in assay [12], 5.28%. Moreover, the inhibition in assay [13] was 23.4%; in [14] it was 2.09%; in [15] it was 9.76%; in [16] it was -0.56%; in assay [17] it was 3.6%; in assay [18], 1.78%. For the same compound, the inhibition in assay [19] turned out to be 6.48%; in [20] it was 4.29%.
Regarding `COc1ccc2cc(-c3c(-c4ccncc4)nc(-c4ccc([S+](C)[O-])cc4)n3C)ccc2c1` (stereo not given), the inhibition in [1] stood at 12.1%; in assay [2], 1.26%; in assay [3], 4.12%; in [4], 2.44%; in assay [5], 8.87%; in assay [6], 1.63%. The inhibition in [7] is 3.57%; in assay [8], 2.63%; in assay [9], 9.3%; in [10], -6.33%; in assay [11], -3.32%; in assay [12] it was 1.88%. The inhibition in assay [13] was determined as 6.67%; in assay [14] it was 4.9%; in assay [15], 3.64%; in [16], 8.25%; in assay [17] it was 42%; in assay [18], 0.83%. In addition, the inhibition came to 1.4% in [19] and 1.52% in assay [20].
In the case of `CCn1c(-c2nonc2N)nc2cncc(C(=O)N3CC[C@H](N)C3)c21`, the inhibition in assay [1] is 3.27%; in assay [2], 2.94%; in assay [3], 3.51%; in [4], 4.28%; in assay [5], 4.33%; in assay [6] it was 3.95%. In addition, the inhibition in assay [7] is 3.52%; in [8], 5.33%; in [9] it was 7.29%; in assay [10], -5.66%; in [11], -4.01%; in assay [12], 2.69%. For the same compound, the inhibition in assay [13] was 3.09%; in assay [14] it was 2.23%; in assay [15], 0.56%; in assay [16], 4.5%; in assay [17], 8.63%; in assay [18] it was -0.23%. Besides, the inhibition in [19] was -1.15%; in [20] it was 5.91%.
Regarding `COc1ccc(-c2nn3ncccc3c2-c2ccnc(Nc3ccc(Cl)c(C(F)(F)F)c3)n2)cc1`, the inhibition in assay [1] was found to be 4.57%; in assay [2], 2.03%; in assay [3], 6.35%; in assay [4] it was 2.26%; in assay [5], 10.3%; in [6], 1.83%. The inhibition in [7] was 2.05%; in assay [8], 2.64%; in assay [9], 9.44%; in assay [10] it was -2.69%; in assay [11] it was -2.97%; in [12], 1.79%. Also, the inhibition in assay [13] was determined as 2.85%; in assay [14] it was 2.75%; in assay [15] it was 2.33%; in [16], 3.82%; in [17], 4.81%; in [18], 0.66%. In addition, the inhibition is 0.36% in assay [19] and -0.37% in assay [20].
Regarding `COc1cccc(-n2ncc3c(N/N=C/c4cccc(F)c4)ncnc32)c1`, the inhibition was 51.8% in [1]; 57.7% in assay [2]; 89.2% in assay [3]; 12% in [4]; 69.3% in assay [5]; -1.54% in assay [6]. Besides, the inhibition is -1.21% in assay [7]; 3.52% in [8]; 52.4% in assay [9]; -2.89% in assay [10]; 1.49% in [11]; -0.8% in [12]. Moreover, the inhibition in [13] is 17.9%; in assay [14] it was 16.8%; in assay [15], 13.8%; in assay [16], -0.23%; in assay [17] it was 5.33%; in [18] it was -5.62%. Besides, the inhibition in [19] was -4.52%; in assay [20], 1.19%.
With `CS(=O)(=O)CCN(CC#N)Cc1ccc(-c2ccc3ncnc(Nc4ccc(OCc5cccc(F)c5)c(Cl)c4)c3c2)o1`, the inhibition was -0.34% in assay [1]; 2.36% in assay [2]; 1.9% in assay [3]; -2.3% in assay [4]; -2.95% in assay [5]; -2.83% in assay [6]. Besides, the inhibition in [7] was -0.48%; in [8], -2.62%; in assay [9], -1.72%; in assay [10], -6.1%; in assay [11], -5.07%; in assay [12] it was -2.59%. For the same compound, the inhibition was -2.7% in assay [13]; 1.65% in assay [14]; 3.9% in assay [15]; 2.35% in assay [16]; 4.81% in [17]; -4.96% in assay [18]. In addition, the inhibition in assay [19] was -5.01%; in assay [20], 3.24%.
Consider `CCCN1CCC(Oc2cc(Nc3nc(Nc4cccc(F)c4C(N)=O)c4cc[nH]c4n3)c(OC)cc2Cl)CC1`, for which the inhibition in assay [1] was determined as 1.37%; in [2], 1.12%; in assay [3], 3.82%; in assay [4], 4.76%; in assay [5], 10.1%; in assay [6] it was 55.7%. The inhibition in assay [7] came out at 78.2%; in assay [8], 4.89%; in [9] it was 12.3%; in assay [10], 5.22%; in [11], 6.29%; in assay [12], 0.32%. For the same compound, the inhibition is 4.43% in assay [13]; -3.07% in assay [14]; 0.44% in [15]; 2.81% in [16]; 14.8% in assay [17]; 0.06% in [18]. Further, the inhibition in assay [19] is 0.8%; in assay [20] it was -0.02%.

The values above are taken from ChEMBL document CHEMBL1961873, “Compounds: GSK PKIS; Assays: Nanosyn kinase panel” (2012).
